# In publication PMC7862700, “An all-to-all approach to the identification of sequence-specific readers for epigenetic DNA modifications on cytosine”:
# Columns and labels:
# Test in all cases: DAPPL (digital affinity profiling via proximity ligation, sequencing); 10 mM Tris-HCl pH 7.5, 50 mM NaCl, 1 mM DTT, 4% glycerol, room temperature, 30 min; GST-TFs on glutathione beads, 16-mer random dsDNA library, 0.1% formaldehyde crosslink after washing; high values mean tight binding
# FLI1 = target: T1, FLI1 (Homo sapiens, UniProt Q01543 1-452); conditions: protein: recombinant; tags: N-terminal GST; dsDNA, one strand shown
# T1 sequence: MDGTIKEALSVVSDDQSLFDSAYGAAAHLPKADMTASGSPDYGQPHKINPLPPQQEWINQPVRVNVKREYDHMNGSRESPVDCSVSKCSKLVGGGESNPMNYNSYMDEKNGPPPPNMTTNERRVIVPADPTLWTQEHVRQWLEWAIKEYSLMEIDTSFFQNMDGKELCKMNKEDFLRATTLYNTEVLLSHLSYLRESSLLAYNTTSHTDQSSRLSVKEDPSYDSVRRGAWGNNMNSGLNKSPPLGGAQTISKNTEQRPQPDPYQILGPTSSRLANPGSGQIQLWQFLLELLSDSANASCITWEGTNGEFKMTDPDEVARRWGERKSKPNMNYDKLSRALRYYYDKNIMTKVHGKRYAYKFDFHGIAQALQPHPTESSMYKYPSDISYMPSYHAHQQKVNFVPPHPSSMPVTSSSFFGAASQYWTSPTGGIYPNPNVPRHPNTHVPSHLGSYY
# How it was run: (§1)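 Pools were built from human transcription factors expressed in yeast as GST fusions, captured on glutathione beads and DNA-barcoded, along with a tag-only sample. Incubation with 200 nmole of a 16-mer random double-stranded DNA library lasted 30 min at room temperature in Tris/NaCl/DTT/glycerol buffer, and was followed by washing, 0.1% formaldehyde crosslinking, proximity ligation, PCR amplification and Illumina NextSeq500 sequencing. Binding signal is the quotient of each hexamer's read frequency for a factor and its frequency for the tag-only sample.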
# ELK1 = target: T2, ELK1 (Homo sapiens, UniProt P19419 1-428); conditions: protein: recombinant; tags: N-terminal GST; dsDNA, one strand shown
# T2 sequence: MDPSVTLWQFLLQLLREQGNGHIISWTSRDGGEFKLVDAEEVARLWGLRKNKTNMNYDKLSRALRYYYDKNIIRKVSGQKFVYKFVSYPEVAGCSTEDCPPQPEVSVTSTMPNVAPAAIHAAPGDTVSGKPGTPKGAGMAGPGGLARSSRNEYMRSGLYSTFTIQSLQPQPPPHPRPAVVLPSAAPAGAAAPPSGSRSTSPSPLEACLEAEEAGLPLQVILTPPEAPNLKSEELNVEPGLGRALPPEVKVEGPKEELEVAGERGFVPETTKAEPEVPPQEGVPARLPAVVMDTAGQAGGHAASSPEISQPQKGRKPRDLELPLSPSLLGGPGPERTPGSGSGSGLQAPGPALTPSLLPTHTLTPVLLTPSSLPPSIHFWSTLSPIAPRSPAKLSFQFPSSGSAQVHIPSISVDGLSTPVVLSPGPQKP
# How it was run: as §1
# GABPA = target: T3, GABPA (Homo sapiens, UniProt Q06546 1-454); conditions: protein: recombinant; tags: N-terminal GST; dsDNA, one strand shown
# T3 sequence: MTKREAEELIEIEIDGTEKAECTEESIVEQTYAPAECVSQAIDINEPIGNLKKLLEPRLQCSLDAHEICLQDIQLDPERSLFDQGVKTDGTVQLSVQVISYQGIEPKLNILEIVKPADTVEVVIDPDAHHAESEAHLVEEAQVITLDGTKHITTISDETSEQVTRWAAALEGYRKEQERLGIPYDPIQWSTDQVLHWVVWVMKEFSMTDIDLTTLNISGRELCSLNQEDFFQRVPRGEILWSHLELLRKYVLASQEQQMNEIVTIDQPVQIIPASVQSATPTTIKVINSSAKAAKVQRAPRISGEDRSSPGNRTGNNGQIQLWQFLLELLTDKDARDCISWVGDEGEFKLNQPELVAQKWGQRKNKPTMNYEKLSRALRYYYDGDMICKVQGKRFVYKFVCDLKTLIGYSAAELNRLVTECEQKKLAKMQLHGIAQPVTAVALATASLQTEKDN
# How it was run: as §1
# ERG = target: T4, ERG (Homo sapiens, UniProt P11308 1-479); conditions: protein: recombinant; tags: N-terminal GST; dsDNA, one strand shown
# T4 sequence: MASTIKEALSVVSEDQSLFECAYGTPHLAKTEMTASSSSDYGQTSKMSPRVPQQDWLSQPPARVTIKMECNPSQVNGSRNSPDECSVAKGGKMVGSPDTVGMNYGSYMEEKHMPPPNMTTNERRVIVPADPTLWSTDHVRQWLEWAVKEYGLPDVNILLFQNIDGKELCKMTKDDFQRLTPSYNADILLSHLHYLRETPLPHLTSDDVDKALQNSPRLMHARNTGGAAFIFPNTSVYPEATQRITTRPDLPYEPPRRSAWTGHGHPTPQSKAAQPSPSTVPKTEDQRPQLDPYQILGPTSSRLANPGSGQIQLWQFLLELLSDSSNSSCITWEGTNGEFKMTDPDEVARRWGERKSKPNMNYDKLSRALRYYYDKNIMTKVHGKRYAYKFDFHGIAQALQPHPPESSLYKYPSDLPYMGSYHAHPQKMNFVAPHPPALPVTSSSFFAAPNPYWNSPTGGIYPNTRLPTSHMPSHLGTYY
# How it was run: as §1
# ELF1 = ELF1 (Homo sapiens, UniProt P32519 1-619); conditions: protein: recombinant; tags: N-terminal GST; dsDNA, one strand shown
# Sequence of ELF1 (P32519 whole entry): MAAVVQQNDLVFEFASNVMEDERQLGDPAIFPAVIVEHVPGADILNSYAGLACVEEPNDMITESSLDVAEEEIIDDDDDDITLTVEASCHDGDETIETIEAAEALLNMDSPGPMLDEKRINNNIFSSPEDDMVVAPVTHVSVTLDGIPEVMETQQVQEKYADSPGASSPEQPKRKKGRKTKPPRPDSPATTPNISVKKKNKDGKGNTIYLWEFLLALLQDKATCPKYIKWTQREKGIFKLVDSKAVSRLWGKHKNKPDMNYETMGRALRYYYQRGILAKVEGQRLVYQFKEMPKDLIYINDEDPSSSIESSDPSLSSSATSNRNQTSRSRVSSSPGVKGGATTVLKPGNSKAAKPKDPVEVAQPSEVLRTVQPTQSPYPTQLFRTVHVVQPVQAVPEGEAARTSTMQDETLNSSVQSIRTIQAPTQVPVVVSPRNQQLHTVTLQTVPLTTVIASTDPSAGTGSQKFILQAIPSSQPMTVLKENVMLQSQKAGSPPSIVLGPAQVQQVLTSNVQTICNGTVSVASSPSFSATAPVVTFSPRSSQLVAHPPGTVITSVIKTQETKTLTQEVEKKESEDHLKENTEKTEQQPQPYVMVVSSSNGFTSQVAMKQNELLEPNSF
# How it was run: as §1
# EHF = target: T5, EHF (Homo sapiens, UniProt Q9NZC4 1-300); conditions: protein: recombinant; tags: N-terminal GST; dsDNA, one strand shown
# T5 sequence: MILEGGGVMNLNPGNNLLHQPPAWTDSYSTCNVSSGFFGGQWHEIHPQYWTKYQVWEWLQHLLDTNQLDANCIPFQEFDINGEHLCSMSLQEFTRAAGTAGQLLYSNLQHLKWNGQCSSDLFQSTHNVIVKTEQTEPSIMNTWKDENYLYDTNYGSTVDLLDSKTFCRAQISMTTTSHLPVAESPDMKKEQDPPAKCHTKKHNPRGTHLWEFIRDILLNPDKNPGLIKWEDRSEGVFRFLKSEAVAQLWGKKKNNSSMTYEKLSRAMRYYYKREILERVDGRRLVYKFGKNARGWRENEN
# How it was run: as §1
# SPI1 = SPI1 (Homo sapiens, UniProt P17947 1-270); conditions: protein: recombinant; tags: N-terminal GST; dsDNA, one strand shown
# How it was run: as §1
# SPIB = SPIB (Homo sapiens, UniProt Q01892 1-262); conditions: protein: recombinant; tags: N-terminal GST; dsDNA, one strand shown
# Sequence of SPIB (Q01892 whole entry): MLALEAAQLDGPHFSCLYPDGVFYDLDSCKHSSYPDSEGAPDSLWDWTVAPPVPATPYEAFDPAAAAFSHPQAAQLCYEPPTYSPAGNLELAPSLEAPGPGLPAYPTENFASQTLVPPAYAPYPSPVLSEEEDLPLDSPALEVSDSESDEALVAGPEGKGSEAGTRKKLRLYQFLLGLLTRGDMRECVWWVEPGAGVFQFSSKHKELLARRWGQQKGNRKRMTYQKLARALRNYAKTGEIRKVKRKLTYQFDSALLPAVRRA
# How it was run: as §1
# ELK3 = target: T6, ELK3 (Homo sapiens, UniProt P41970 1-407); conditions: protein: recombinant; tags: N-terminal GST; dsDNA, one strand shown
# T6 sequence: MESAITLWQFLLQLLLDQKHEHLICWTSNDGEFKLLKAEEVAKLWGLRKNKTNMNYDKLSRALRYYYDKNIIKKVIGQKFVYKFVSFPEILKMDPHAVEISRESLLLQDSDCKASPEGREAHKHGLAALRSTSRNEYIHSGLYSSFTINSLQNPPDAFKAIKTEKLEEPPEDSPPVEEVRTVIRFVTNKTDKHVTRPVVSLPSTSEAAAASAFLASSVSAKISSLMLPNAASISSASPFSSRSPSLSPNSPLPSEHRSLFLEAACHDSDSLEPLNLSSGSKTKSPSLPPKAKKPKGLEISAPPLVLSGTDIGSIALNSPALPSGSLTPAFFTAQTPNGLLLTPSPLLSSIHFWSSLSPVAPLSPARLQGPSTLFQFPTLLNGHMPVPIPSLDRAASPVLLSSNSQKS
# How it was run: as §1
# FEV = target: T7, FEV (Homo sapiens, UniProt Q99581 1-238); conditions: protein: recombinant; tags: N-terminal GST; dsDNA, one strand shown
# T7 sequence: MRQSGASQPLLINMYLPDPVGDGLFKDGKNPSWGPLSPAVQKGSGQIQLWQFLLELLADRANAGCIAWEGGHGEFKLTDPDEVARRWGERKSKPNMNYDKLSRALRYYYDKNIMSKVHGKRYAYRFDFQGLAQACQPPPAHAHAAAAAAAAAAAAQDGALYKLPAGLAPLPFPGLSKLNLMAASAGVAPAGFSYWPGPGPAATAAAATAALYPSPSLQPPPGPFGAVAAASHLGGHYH
# How it was run: as §1
# ETV5 = ETV5 (Homo sapiens, UniProt P41161 1-510); conditions: protein: recombinant; tags: N-terminal GST; dsDNA, one strand shown
# Sequence of ETV5 (P41161 whole entry): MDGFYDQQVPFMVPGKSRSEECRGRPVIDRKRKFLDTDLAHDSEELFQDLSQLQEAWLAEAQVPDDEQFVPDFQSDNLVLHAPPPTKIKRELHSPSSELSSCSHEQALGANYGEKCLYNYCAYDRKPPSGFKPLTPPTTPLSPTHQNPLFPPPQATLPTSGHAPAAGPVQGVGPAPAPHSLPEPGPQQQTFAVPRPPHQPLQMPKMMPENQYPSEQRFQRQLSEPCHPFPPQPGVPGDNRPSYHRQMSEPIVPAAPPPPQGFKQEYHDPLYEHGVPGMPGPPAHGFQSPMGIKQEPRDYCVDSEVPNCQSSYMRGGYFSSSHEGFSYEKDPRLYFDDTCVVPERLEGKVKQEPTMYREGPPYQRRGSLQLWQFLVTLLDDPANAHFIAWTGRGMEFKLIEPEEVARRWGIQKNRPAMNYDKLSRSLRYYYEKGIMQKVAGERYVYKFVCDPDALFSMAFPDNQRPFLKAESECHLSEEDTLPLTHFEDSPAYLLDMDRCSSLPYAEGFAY
# How it was run: as §1
# HSF1 = HSF1 (Homo sapiens, UniProt Q00613 1-529); conditions: protein: recombinant; tags: N-terminal GST; chain copies: 3; dsDNA, one strand shown
# Sequence of HSF1 (Q00613 whole entry): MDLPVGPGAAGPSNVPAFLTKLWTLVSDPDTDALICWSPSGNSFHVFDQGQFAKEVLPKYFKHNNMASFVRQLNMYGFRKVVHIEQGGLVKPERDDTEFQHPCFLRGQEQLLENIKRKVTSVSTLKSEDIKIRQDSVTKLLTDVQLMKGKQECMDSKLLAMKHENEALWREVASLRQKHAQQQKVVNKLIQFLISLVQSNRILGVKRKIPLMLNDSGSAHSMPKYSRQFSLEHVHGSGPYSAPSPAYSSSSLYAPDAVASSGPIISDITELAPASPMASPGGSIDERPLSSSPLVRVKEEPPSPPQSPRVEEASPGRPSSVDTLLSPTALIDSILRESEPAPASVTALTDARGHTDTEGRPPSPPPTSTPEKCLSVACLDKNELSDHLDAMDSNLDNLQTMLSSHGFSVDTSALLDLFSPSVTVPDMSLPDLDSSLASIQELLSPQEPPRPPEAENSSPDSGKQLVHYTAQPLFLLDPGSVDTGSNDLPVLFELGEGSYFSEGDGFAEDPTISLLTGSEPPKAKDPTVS
# How it was run: as §1
# SPIC = target: T8, SPIC (Homo sapiens, UniProt Q8N5J4 1-248); conditions: protein: recombinant; tags: N-terminal GST; dsDNA, one strand shown
# T8 sequence: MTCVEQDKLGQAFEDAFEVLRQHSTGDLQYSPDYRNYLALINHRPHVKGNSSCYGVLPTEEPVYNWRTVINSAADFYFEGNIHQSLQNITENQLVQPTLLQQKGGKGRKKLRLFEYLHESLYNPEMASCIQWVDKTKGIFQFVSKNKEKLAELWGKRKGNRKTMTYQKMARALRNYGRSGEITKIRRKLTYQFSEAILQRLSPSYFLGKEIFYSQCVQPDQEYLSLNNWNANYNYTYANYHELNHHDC
# How it was run: as §1
# ELF4 = ELF4 (Homo sapiens, UniProt Q99607 1-663); conditions: protein: recombinant; tags: N-terminal GST; dsDNA, one strand shown
# Sequence of ELF4 (Q99607 whole entry): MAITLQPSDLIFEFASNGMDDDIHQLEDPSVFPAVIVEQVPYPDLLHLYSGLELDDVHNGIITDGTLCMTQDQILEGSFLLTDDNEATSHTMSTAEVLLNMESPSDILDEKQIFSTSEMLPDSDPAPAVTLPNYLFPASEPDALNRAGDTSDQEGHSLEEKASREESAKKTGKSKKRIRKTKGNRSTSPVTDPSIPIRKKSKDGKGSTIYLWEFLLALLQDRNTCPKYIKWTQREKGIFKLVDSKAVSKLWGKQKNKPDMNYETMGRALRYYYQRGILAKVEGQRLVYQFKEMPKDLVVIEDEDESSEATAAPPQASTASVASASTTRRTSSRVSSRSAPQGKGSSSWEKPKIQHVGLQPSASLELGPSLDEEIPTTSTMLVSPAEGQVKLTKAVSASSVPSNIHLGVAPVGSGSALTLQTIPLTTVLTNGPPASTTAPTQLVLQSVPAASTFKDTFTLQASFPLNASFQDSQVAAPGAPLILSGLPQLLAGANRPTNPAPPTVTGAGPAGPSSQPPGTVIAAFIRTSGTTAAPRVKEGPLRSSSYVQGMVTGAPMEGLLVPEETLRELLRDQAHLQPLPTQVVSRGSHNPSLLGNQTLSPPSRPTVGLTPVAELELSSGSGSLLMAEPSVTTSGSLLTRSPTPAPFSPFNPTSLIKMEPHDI
# How it was run: as §1
# ELK4 = target: T9, ELK4 (Homo sapiens, UniProt P28324-2 1-405); conditions: protein: recombinant; tags: N-terminal GST; dsDNA, one strand shown
# T9 sequence: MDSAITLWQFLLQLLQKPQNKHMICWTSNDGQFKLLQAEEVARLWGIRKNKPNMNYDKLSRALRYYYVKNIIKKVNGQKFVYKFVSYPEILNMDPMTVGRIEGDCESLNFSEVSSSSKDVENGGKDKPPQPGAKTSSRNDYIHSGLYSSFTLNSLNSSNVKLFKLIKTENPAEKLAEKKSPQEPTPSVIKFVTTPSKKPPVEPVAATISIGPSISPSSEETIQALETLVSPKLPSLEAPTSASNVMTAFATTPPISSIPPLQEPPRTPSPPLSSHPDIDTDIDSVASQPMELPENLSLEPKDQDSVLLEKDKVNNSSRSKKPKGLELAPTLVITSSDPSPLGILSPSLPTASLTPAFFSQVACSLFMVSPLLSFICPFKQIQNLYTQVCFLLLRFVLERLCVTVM
# How it was run: as §1
# ETV2 = target: T10, ETV2 (Homo sapiens, UniProt O00321 1-342); conditions: protein: recombinant; tags: N-terminal GST; dsDNA, one strand shown
# T10 sequence: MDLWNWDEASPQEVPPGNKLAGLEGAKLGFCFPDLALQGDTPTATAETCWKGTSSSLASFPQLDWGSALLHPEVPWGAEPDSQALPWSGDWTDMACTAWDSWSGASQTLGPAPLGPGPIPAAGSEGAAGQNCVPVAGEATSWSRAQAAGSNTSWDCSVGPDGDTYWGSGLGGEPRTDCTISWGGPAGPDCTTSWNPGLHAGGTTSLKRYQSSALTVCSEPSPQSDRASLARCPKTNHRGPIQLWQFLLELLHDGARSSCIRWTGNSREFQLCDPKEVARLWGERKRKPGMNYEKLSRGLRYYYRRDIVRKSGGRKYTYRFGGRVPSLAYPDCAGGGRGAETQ
# How it was run: as §1
# ELF3 = target: T11, ELF3 (Homo sapiens, UniProt P78545 1-371); conditions: protein: recombinant; tags: N-terminal GST; dsDNA, one strand shown
# T11 sequence: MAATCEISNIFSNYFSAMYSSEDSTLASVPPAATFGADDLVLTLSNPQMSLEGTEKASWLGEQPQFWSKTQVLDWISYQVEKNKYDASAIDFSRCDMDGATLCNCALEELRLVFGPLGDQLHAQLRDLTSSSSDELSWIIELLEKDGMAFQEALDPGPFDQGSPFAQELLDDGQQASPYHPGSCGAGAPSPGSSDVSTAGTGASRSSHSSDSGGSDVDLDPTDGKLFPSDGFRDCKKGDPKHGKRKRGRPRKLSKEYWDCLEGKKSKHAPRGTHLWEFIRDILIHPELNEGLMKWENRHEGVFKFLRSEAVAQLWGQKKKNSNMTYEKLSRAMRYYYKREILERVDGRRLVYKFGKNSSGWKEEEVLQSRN
# How it was run: as §1
# CRX = CRX (Homo sapiens, UniProt O43186 1-299); conditions: protein: recombinant; tags: N-terminal GST; dsDNA, one strand shown
# Sequence of CRX (O43186 whole entry): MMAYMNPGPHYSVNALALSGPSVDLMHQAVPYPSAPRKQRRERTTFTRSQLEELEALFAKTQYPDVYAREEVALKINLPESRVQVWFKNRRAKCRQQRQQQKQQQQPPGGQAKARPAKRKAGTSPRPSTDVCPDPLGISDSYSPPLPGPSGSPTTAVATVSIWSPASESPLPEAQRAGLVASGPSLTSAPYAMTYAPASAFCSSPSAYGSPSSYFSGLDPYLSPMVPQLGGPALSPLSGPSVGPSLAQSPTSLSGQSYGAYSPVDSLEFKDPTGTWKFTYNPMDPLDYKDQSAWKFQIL
# How it was run: as §1
# ETV1 = ETV1 (Homo sapiens, UniProt P50549 1-477); conditions: protein: recombinant; tags: N-terminal GST; dsDNA, one strand shown
# Sequence of ETV1 (P50549 whole entry): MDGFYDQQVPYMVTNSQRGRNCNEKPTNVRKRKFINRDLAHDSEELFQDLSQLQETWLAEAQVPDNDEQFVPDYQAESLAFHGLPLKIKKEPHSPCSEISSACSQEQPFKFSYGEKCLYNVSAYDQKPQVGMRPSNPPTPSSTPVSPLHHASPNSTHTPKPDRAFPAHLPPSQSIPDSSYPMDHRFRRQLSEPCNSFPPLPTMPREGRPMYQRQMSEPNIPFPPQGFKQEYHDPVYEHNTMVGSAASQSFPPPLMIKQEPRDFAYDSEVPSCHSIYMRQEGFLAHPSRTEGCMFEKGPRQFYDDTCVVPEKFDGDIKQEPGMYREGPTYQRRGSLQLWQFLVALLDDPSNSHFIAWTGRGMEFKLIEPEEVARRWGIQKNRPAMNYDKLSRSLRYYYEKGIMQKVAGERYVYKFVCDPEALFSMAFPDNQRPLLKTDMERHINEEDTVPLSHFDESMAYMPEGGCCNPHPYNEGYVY
# How it was run: as §1
sequence,measurement,setting,value
AGTATT,binding signal,FLI1,"1.12 fold enrichment (6-mer frequency, TF over GST control)"
same,binding signal,ELK1,"1.19 fold enrichment (6-mer frequency, TF over GST control)"
same,binding signal,GABPA,"1.1 fold enrichment (6-mer frequency, TF over GST control)"
same,binding signal,ERG,"1.2 fold enrichment (6-mer frequency, TF over GST control)"
same,binding signal,ELF1,"1.14 fold enrichment (6-mer frequency, TF over GST control)"
same,binding signal,EHF,"1.15 fold enrichment (6-mer frequency, TF over GST control)"
same,binding signal,SPI1,"1.1 fold enrichment (6-mer frequency, TF over GST control)"
same,binding signal,SPIB,"1.17 fold enrichment (6-mer frequency, TF over GST control)"
same,binding signal,ELK3,"1.14 fold enrichment (6-mer frequency, TF over GST control)"
same,binding signal,FEV,"1.14 fold enrichment (6-mer frequency, TF over GST control)"
same,binding signal,ETV5,"1.2 fold enrichment (6-mer frequency, TF over GST control)"
same,binding signal,HSF1,"1.35 fold enrichment (6-mer frequency, TF over GST control)"
same,binding signal,SPIC,"1.22 fold enrichment (6-mer frequency, TF over GST control)"
same,binding signal,ELF4,"1.16 fold enrichment (6-mer frequency, TF over GST control)"
same,binding signal,ELK4,"1.17 fold enrichment (6-mer frequency, TF over GST control)"
same,binding signal,ETV2,"1.07 fold enrichment (6-mer frequency, TF over GST control)"
same,binding signal,ELF3,"1.17 fold enrichment (6-mer frequency, TF over GST control)"
same,binding signal,CRX,"1.57 fold enrichment (6-mer frequency, TF over GST control)"
same,binding signal,ETV1,"1.19 fold enrichment (6-mer frequency, TF over GST control)"
